Results published in PubChem BioAssay AID463173 (ICCB-Longwood Screening Facility, Harvard Medical School, 2010).
In all, about 52,000 compounds went through this assay and about 4,300 (8.3%) were called active. For the sample, actives were picked, then their nearest neighbours and some compounds at random. Unmarked numbers belong to inactive results. Rule as the data show it: active = survival mostly below about 52% (no sharp cut-off); inactive = mostly above about 56%.

These compounds were tested on DeltatarO mutant (assay: S. aureus survival, RN4220 and DeltatarO strains – OD600, teichoic acid synthesis inhibitors, primary screen (AID 463173)). Settings: S. aureus RN4220 wild type/DeltatarO growth, OD600, 18 h, stronger effect = lower value, screened at 18.75 µg/mL (by protocol).

| Structure (SMILES) | survival |
| --- | --- |
| CCn1ccc2cc(S(=O)(=O)N3CCCN(C(=O)Nc4cccc(SC)c4)CC3)ccc21 | 47% (active) |
| O=C(COc1ccccc1F)Nc1nnc(S(=O)(=O)N2CCCCCC2)s1 | 51% (active) |
| COc1ccc(-c2cc(C(F)(F)F)n3nc(C)c(-c4ccccc4)c3n2)cc1OC | 69% (active) |
| Cc1cc(N2CCN(c3cccc(C(F)(F)F)c3)CC2)n2nc(-c3ccccc3)nc2n1 | 41% (active) |
| Cc1cc(S(=O)(=O)Nc2ccc(O)c(Sc3nc4ccccc4s3)c2)ccc1Cl | -1% (active) |
| COc1ccc(OC)c(CNC(=O)CCn2c(=O)c3cccn3c3ccc(F)cc32)c1 | 58% |
| Cc1cc(C)c2c(=O)c3c(oc2c1)C(=O)N(CCCOC(C)C)C3c1ccccc1F (configuration not stated) | 67% |
| COc1ccc(-c2nnn3c2nc(N2CCCC(C)C2)c2ccccc23)cc1 (configuration not stated) | -3% (active) |
| CC1=C(C(=O)Nc2ccccc2)C(c2ccc[nH]2)n2ncnc2N1 (configuration not stated) | 20% (active) |
| Cc1cccc(NC(=O)CSc2nc(C)c(Cc3ccccc3)c(=O)[nH]2)c1 | 18% (active) |
| CN1/C(=C/C(=O)C2CCC2)Sc2ccccc21 | 56% |
| CCCCN(C)CCNC(=O)CN1C(=O)CSc2ccc(S(=O)(=O)N3CCCCC3)cc21 | 113% |
| CCOc1ccc(S(=O)(=O)NCCc2sc3nc(-c4ccc(C)cc4)nn3c2C)cc1 | 109% |
| COc1ccccc1CNC(=O)C(C)n1c(=O)cc(C(F)(F)F)c2c(C)nn(C)c21 (configuration not stated) | 94% |
| Cc1ccc(-c2noc(CN(C3CCCCC3)S(=O)(=O)c3ccc(C)cc3)n2)cc1 | 62% |
| CCN(C(=O)CSc1nc2ccccc2[nH]1)c1ccccc1 | 85% |
| COc1ccc(NC(=O)Cn2cnc3sc(C)c(S(=O)(=O)N4CCN(c5ccccc5OC)CC4)c3c2=O)cc1OC | 67% |
| CCOc1ccc(NC(=O)CCc2c(C)nc3nc(-c4cc(OC)cc(OC)c4)nn3c2C)cc1 | 78% |
| Cc1cc(C)c(S(=O)(=O)NCCc2sc3nc(-c4ccc(F)cc4)nn3c2C)c(C)c1 | 79% |
| O=C(c1ccccc1)c1ccccc1NC(=O)c1ccccc1C(=O)O | 67% |
| COc1cccc(NC(=O)Cn2cc(C(=O)C3CCCCC3)c3ccccc32)c1 | 79% |

| Structure (SMILES) | survival |
| --- | --- |
| CC(C)CSc1nnc(-c2ccccc2)c(-c2ccccc2)n1 | -8% (active) |
| CCCCc1nn2c(=O)cc(COC(=O)c3ccc(NC(=O)C(CC)CC)cc3)nc2s1 | 94% |
| Cc1nc(N2CCCC2)c2c(C(=O)Nc3ccc(C)c(Cl)c3)c(C)oc2n1 | 124% |
| Cc1ccc2nc(-c3ccc(N4CCOCC4)cc3)c(Nc3ccccc3C)n2c1 | 71% |
| CCCc1nn2c(=O)cc(COC(=O)c3ccc(NC(=O)COc4ccc(F)cc4)cc3)nc2s1 | 37% (active) |
| O=S(=O)(Nc1nc2n(n1)C(c1ccccc1)C=C(c1ccc(Cl)cc1)N2)c1ccccc1 (configuration not stated) | 47% (active) |
| Cc1cccc(OC(=O)c2snnc2C)c1 | 88% |
| Fc1ccc(CNc2nc(-c3ccc(Cl)cc3)cc(C(F)(F)F)n2)cc1 | 12% (active) |
| CCOC(=O)c1ccc(NC(=O)c2cn(-c3ccccc3)nc2-c2ccc(Br)cc2)cc1 | 70% |
| COCCNC(=O)C(=O)Nc1c2c(nn1-c1ccccc1)CS(=O)(=O)C2 | 92% |
| CCCC(=O)Nc1nnc(SCc2cc(=O)c3ccc(C)cc3[nH]2)s1 | 122% |
| Cc1ccc[n+](Cc2cnc(C)nc2N)c1 | 83% |
| Cc1ccccc1-c1nc(NC(=O)CSc2ncnc3sc4c(c23)CCCC4)ns1 | 92% |
| CCOc1ccc2oc(=O)cc(CN3CCN(c4ccc(Cl)cc4)CC3)c2c1 | 97% |
| Cc1ccc(-c2noc(-c3nnn(CC(=O)Nc4cc(Cl)ccc4C)c3N)n2)cc1 | 80% |
| CCOC(=O)c1ccc(NC(=O)c2c(NC(C)=O)sc3c2CCC(C)C3)cc1 (configuration not stated) | 47% |
| Cc1nn(CCCC(=O)NCc2ccc(F)cc2)c(=O)c2c1sc1ccccc12 | 85% |
| CCc1c(C)sc2c1CCN(C(=O)Nc1cc(C)cc(C)c1)C2c1ccccc1 (configuration not stated) | 55% |
| Cc1ccc2cccc(NC(=O)COc3cc(C)c(Cl)c(C)c3)c2n1 | 75% |
| Brc1ccccc1-n1ncc2c1ncn1nc(Cc3ccccc3)nc21 | 74% |
| O=C(Nc1ccccc1C(F)(F)F)C1(S(=O)(=O)c2ccc(Cl)cc2)CC1 | 84% (active) |

| Structure (SMILES) | survival |
| --- | --- |
| O=C(Nc1ccc(-c2cc(C(F)(F)F)nn2-c2ccccc2)cc1)c1cccc(F)c1 | 26% (active) |
| COc1cccc(Cn2c(SCC(=O)N3CCN(c4ccc(F)cc4)CC3)nc3ccccc32)c1 | 66% |
| CC(NC(=O)c1ccc2c(c1)CCN2S(=O)(=O)c1ccccc1)c1ccccc1 (configuration not stated) | 37% (active) |
| O=C(NC1CCCCC1)NC1CCN(Cc2nnnn2Cc2ccc3c(c2)OCO3)CC1 | 88% |
| Cc1ccccc1-c1noc(C(C)NC(=O)c2ccco2)n1 (configuration not stated) | 79% |
| COc1cccc(-c2cn3c(n2)sc2cc(C(=O)NCCc4ccc(OC)c(OC)c4)ccc23)c1 | 49% |
| CN1CCN(C(=O)C2CCCCC2C(=O)O)CC1 (configuration not stated) | 78% |
| COc1ccc(-c2cn3c(n2)sc2cc(C(=O)NCCCN4CCCCC4)ccc23)cc1 | 69% |
| COCCCn1c(-c2ccc(S(=O)(=O)N3CCOCC3)cc2)csc1=Nc1ccccc1 | 52% (active) |
| Cc1ccc(Cc2c(C)nc3nc(SCC(=O)NC4CCC(C)CC4)nn3c2C)cc1 (configuration not stated) | 131% |
| Cc1cc(C)cc(NC(=O)CCCn2c(=O)c3cccn3c3ccccc32)c1 | 59% |
| COc1ccc(CNC(=O)C2CCCN(C(=O)c3cnn(-c4ccc(F)cc4)c3-n3cccc3)C2)cc1 (configuration not stated) | 86% |
| N#C/C(=C\c1ccc(-c2cccc(Cl)c2)o1)C(N)=O | 99% |
| Cn1c(=O)cc(SCC(=O)NCCc2ccc(Cl)cc2)c2cc(Cl)ccc21 | 75% |
| Oc1ccc(NCc2ccccc2OCc2ccccc2F)cc1 | 60% |
| Cc1ccc(-n2ncc3c(N4CCN(Cc5ccccc5)CC4)ncnc32)cc1Cl | 87% |
| COC(=O)CN1C(=O)CSc2ccc(S(=O)(=O)Nc3ccc(Cl)cc3C)cc21 | 124% |
| O=S(=O)(c1ccccc1)c1nnn2c1nc(NCc1cccs1)c1sccc12 | 87% |
| COc1ccc(OCC(=O)N2CCN(C(=O)c3cccc(OC)c3)CC2)cc1 | 72% |
| CC(=O)Nc1ccc2nc(NC(=O)c3cc4ccccc4o3)sc2c1 | 102% |
